From PubChem BioAssay
In the library only some 1.4% were active in any assay of this set; here they are far more common.
USP1 inh: Inhibitors of USP1/UAF1: Primary Screen; recombinant USP1/UAF1, Ub-Rhodamine cleavage fluorescence; 390,000 tested, 0.23% active; Potency, µM (doses to about 57.1 µM), without a hit: at the top dose activity change, negative = inhibition, hits mostly inhibitors; AID 743255, 2014; further: on the % scale 0 is the no-effect control and ±100 the full control effect; nearly all actives have a fitted effect of over 60% in size
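In this screen, compounds sit with the deubiquitinase complex (1nM) for 15 min at room temperature before Ub-Rho is added at 150nM final. Fluorescence rise is then followed for 6 reads every 60 seconds.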
EPAC1 ag: qHTS for Agonist of cAMP-regulated guanine nucleotide exchange factor 3 (EPAC1): primary screen. 360,000 tested, 0.073% active. Potency, µM (top dose mostly 154 µM), for inactives: at the top dose activation, actives largely listed as activators. EPAC1 agonist qHTS, biochemical assay; response scale: 100% = response to 6.5 mM cAMP; further: nearly all actives have a fitted effect of over 60% in size
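Read-out is the fluorescence drop as BODIPY-GDP leaves Rap1B (480 nm excitation, 540 nm emission), recorded every 5 minutes over 30 minutes. Reactions held 100 nM EPAC1, 250 nM Rap1B–BODIPY-GDP and 50 uM GDP, with 6.5 mM cAMP setting full activation.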
BRCA1 expr up: qHTS Assay to Identify Small Molecule Activators of BRCA1 Expression; 380,000 tested, 1.1% active; Potency, µM (series often up to 46.1 µM), for the others: top-dose activation, hits mostly activators; MCF7-BRCA1-FFLuc reporter, luminescence, 48 h; response scale: scaled: vehicle 0%, 10 µM genistein 100%; AID 624202, 2012; further: nearly all actives have a fitted effect of over 80% in size
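48 h compound treatment of MCF7-BRCA1-FFLuc cells (phenol-red free MEM, 37 °C), then 15 min with luciferase substrate and luminescence imaging.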
EPAC2 antag: qHTS for Antagonist of cAMP-regulated guanine nucleotide exchange factor 2 (EPAC2): primary screen | EPAC2 GEF exchange of Rap1B-BODIPY-GDP, fluorescence | Potency, µM (series often up to 114 µM), for inactives: at the highest dose activity, negative = inhibition, usual class: inhibitors | Rap guanine nucleotide exchange factor 4 (Homo sapiens), Q8WZA2 | 360,000 tested, 0.18% active; further: on the % scale 0 is the no-effect control and ±100 the full control effect; nearly all actives have a fitted effect of over 45% in size
Target sequence (Q8WZA2 whole entry, looked up): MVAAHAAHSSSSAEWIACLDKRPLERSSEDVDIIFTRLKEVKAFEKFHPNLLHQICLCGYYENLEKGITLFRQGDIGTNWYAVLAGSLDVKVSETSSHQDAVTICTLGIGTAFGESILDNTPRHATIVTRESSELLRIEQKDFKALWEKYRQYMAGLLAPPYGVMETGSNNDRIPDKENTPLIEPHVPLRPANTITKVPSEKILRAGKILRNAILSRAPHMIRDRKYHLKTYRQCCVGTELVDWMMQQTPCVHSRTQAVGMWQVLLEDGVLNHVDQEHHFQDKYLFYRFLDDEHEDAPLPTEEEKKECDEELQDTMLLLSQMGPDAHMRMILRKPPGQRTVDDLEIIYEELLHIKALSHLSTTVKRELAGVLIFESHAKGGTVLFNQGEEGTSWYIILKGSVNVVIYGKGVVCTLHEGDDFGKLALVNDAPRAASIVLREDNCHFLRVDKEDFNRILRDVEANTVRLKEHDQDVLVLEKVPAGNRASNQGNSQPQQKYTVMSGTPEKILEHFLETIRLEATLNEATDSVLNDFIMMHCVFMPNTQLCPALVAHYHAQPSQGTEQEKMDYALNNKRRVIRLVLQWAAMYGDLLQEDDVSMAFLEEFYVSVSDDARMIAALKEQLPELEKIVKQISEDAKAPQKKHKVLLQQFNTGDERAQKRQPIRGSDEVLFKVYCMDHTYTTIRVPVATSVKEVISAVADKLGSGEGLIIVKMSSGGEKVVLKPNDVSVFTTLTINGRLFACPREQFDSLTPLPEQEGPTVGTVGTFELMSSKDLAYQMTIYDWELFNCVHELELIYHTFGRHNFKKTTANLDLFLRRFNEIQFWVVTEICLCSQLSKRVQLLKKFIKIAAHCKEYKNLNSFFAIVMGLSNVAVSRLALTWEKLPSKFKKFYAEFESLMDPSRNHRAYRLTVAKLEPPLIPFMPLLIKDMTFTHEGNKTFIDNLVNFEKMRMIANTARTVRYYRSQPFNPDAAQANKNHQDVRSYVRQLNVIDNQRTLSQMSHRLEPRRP
EPAC2 agonist: qHTS for Agonist of cAMP-regulated guanine nucleotide exchange factor 4 (EPAC2): primary screen. Potency, µM (top dose mostly 154 µM), without a hit: at the top dose activation, usual class: activators. EPAC2 activation, biochemical qHTS; response scale: 100% = 6.5 mM cAMP response. AID 720711, 2013. 360,000 tested, 0.079% active. Rap guanine nucleotide exchange factor 4 (Homo sapiens), Q8WZA2; further: nearly all actives have a fitted effect of over 50% in size
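Setup: EPAC2 100 nM, labeled Rap1B complex 250 nM, free GDP 50 uM. Compound titrations pinned in, brief spin, 5 min room temperature incubation. Kinetic fluorescence read over 30 min, normalized to 6.5 mM cAMP.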
EPAC1 antagonist: qHTS for Antagonist of cAMP-regulated guanine nucleotide exchange factor 3 (EPAC1): primary screen | EPAC1 GEF assay, Rap1b-BODIPY-GDP exchange fluorescence | 360,000 tested, 0.14% active | Rap guanine nucleotide exchange factor 3 (Homo sapiens), O95398 | Potency, µM (series often up to 115 µM), for inactives: top-dose activity change, negative = inhibition, usual class: inhibitors;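 further: plate controls were vehicle for no effect and positive control for full effect; nearly all actives have a fitted effect of over 50% in size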
Starred values were filed as active, the others as inactive; ? = inconclusive; nt = no result given; [ ] = dose if it differs, or a comment. The call rests on the fitted dose curve; in most records, active means well fitted curve in the direction sought with a large enough effect; inconclusive means small, poorly fitted or top-dose-only effect, or another doubt; inactive means no such curve, though single readings can be large; an effect the other way counts as inactive or inconclusive. Potency means the concentration at half of the fitted maximal effect.

SMILES | USP1 inh | EPAC1 ag | BRCA1 expr up | EPAC2 antag | EPAC2 agonist | EPAC1 antagonist
O=S(=O)(O)c1cc(O)c2c(O)c(N=Nc3cc(Cl)ccc3O)c(S(=O)(=O)O)cc2c1 | ? | 1% | -44% | 28µM* | -11% | ?
CC1(C)Cc2c(C#N)c(N)n(-c3ccccc3)c(=S)c2CO1 | -10% | -1% | -9% | -1% | 2% | 9%
Cc1nc(NC(=O)c2oc3ccccc3c2C)sc1C(=O)N(C)C | -3% | -10% | 13µM* | 3% | 6% | -7%
COc1ccc(C2NC(=O)N(C)C3=C2C(=O)N(c2ccc(F)cc2)C3)cc1 (stereo not given) | -25% | nt | nt | nt | nt | nt
CC#CCN1c2ccccc2[C@]23C[C@@H](C(=O)OC)N=C2NC(C(=O)OC)=C(C(=O)OC)[C@H]13 | ? | -14% | 7% | -20% | -2% | 0%
CCC(=O)c1cn(CC(=O)NCc2ccco2)c2ccccc12 | 5% | 1% | 11µM* | -14% | -17% | -8%
O=C(CSc1ncn[nH]1)N1CCCCC1 | -11% | -4% | 20% | 1% | -1% | -10%
c1cc(-c2ccc3nncn3c2)ccc1CN1CCOCC1 | nt | 1% | 19% | 4% | 11% | -10%
O=C(Nc1ccc(F)c(Cl)c1)N1CCCC1 | -2% | 7% | 25% | 6% | -1% | -3%
Cn1cccc1C(=O)C(=O)Nc1ccccc1 | -1% | 0% | 7.1µM* | 1% | 2% | -6%
COc1cc(Br)c(/C=C/c2ccc3cccc(O)c3n2)cc1OC | -19% | -12% | -17% | 1% | 9% | -2%
CCOC(=O)C1CCN(C(=O)c2ccc3c(c2)sc2nc(-c4ccccc4)cn23)CC1 | -16% | nt | nt | nt | nt | nt
CC(C)n1c(NCc2nc3ccccc3n2C)nc2ccccc21 | -7% | 4% | 0% | -2% | 3% | 1%
Cc1cc2nc(-c3ccccc3)cc(=O)n2[nH]1 | -6% | 4% | 10µM* | 9% | 17% | 8%
CCc1nc2c(OCC(=O)C(C)(C)C)cccn2c1N(C)C(=O)CC(C)C | nt | -9% | -3% | 11% | 6% | 6%
CC(=O)Nc1ccccc1-c1nnn(CC(=O)Nc2ccc3c(c2)OCCO3)n1 | -9% | 3% | -20% | 0% | 3% | 1%
COc1ccc(/C=N/Nc2ccc(C(=O)O)cc2)cc1Br | -33% | 4% | -87% | 56µM* | -1% | 5%
O=C(NCCc1ccccc1)c1ccc([N+](=O)[O-])cc1 | -14% | 4% | 35% | 10% | 5% | 4%
CCOC(=O)C(=O)N(Nc1ccc(C)cc1)c1ccc(C)cc1 | -15% | 8% | 11µM* | -15% | 18% | -16%
CCN(CC)c1cc2c(cc1F)c(=O)c(S(=O)(=O)c1ccccc1)cn2Cc1ccccc1 | -12% | nt | nt | nt | nt | nt
Cc1ccc(NC(=O)c2ccccc2)cc1 | -8% | 9% | 3.5µM* | -4% | 4% | 10%
COC(=O)c1sccc1NC(=O)Nc1cccc(OC)c1 | -19% | 1% | 6% | -5% | 15% | -17%
COc1cccc(C(=O)/C=C/c2ccc(OCC#N)c(OC)c2)c1 | -21% | 1% | -81% | -3% | 13% | 22µM*
Cc1c(Cl)cccc1NC(=O)N1CCC(CN2CCOCC2)CC1 | -11% | nt | nt | nt | nt | nt
COc1ccc(-c2nc3ccccn3c2NCc2ccc3c(c2)OCO3)cc1 | -9% | 5% | 7.9µM* | -6% | 4% | -11%
SMILES | USP1 inh | EPAC1 ag | BRCA1 expr up | EPAC2 antag | EPAC2 agonist | EPAC1 antagonist
O=C(Nc1ccc(NC(=O)C2CC2)cc1)c1ccco1 | -17% | -7% | 3.2µM* | 6% | 5% | -3%
C/C(=N\NC(=O)c1cccs1)c1ccc(C(=O)O)s1 | -10% | 12% | 14µM* | 0% | 9% | 5%
Cc1csc(SCc2nnc(-c3ccc(Cl)cc3)o2)n1 | -11% | -5% | 7.1µM* | 1% | 1% | -7%
CCOc1ccc(NC(=O)Nc2ccccc2SC)cc1 | -4% | -2% | 2.8µM* | -5% | 10% | 5%
Cc1cc(C(=O)Nc2ccc([N+](=O)[O-])cn2)cs1 | -16% | 2% | 3.2µM* | -5% | 2% | -16%
O=C1/C(=C\c2ccc(Br)cc2)SC(=S)N1NS(=O)(=O)c1ccccc1 | -26% | -5% | 12% | 18µM* | -12% | ?
CCOC(=O)C1CCN(C(=O)c2cc3cc(C)ccc3[nH]2)CC1 | -21% | 5% | 2.8µM* | -8% | 2% | -4%
c1cncc(CSc2ccc(-c3cccs3)nn2)c1 | -6% | 11% | 10µM* | -4% | 5% | -6%
COc1cccc(-c2nnc(-c3ccc4ccccc4c3)o2)c1 | -14% | 3% | ? | 8% | 3% | -18%
CCOC(=O)/C(C#N)=C\c1cc(C)n(-c2ccccc2)c1C | -11% | 11% | ? | -4% | 12% | -3%
O=C(Nc1ccc(F)c(Cl)c1)Nc1nnc([C@H]2C[C@H](O)[C@@H](CO)O2)s1 | nt | 1% | 11µM* | -3% | 1% | -30%
COc1ccc2cc(C(=O)N/N=C/c3sc4ccccc4c3O)ccc2c1 | 28µM* | 8% | -77% | -11% | -39% | 35%
COc1ccc(NC(=O)Nc2ccc3c(c2)CCC3)cc1 | -18% | -8% | 2.5µM* | 16% | 11% | -16%
CCc1ccc(S(=O)(=O)Nc2ccc(O)c3c(=O)cc(-c4ccccc4Cl)oc23)cc1 | ? | 11% | -38% | 4% | 5% | -7%
O=C(OCCN1C(=O)c2cccc3c(N4CCOCC4)ccc(c23)C1=O)c1cccc(Cl)c1 | ? | 25µM* | -57% | 170% | -44% | 65%
COc1ccccc1NC1=C(N2CCCCC2)C(=O)c2ccccc2C1=O | 18µM* | 17% | -94% | -4% | -2% | 9%
Cc1ccc2c(COC(=O)c3ccc(NC(=O)CC#N)cc3)cc(=O)oc2c1C | -8% | 0% | 29% | -12% | 12% | 12%
CC1=NN(c2ccccc2)C(=O)C1=Cc1ccccc1 | -24% | 21% | -21% | 19% | 16% | 50µM*
Cc1occc1C(=O)N/N=C/c1ccc(Br)s1 | 2% | 3% | 8.9µM* | 2% | 5% | -6%
O=C(CCc1nnc2n(Cc3ccccc3Cl)c(=O)c3ccccc3n12)Nc1ccc(F)c(F)c1 | -3% | nt | nt | nt | nt | nt
